Counter-ions that a name gives are not always drawn. ± gives the standard deviation of the averaged measurements. The full ranking holds about 1,800 compounds; the median of “GFP- (p16Ink4a-) cell count relative to negative-control wells” is about 0.99, and the lowest 2% start at about 0.5. This is one part of a sample in which the lowest values are shown more often than they occur.

For 30 compounds, GFP- results are on record in the supplement of paper PMC11060735.

The test system of this assay is mouse p16Ink4a+/- lung fibroblasts (INKBRITE, bleomycin-injured). The assay is described as follows: GFP- (p16Ink4a-) cell count relative to negative-control wells (fold of vehicle); higher = more p16Ink4a- cells surviving. Particulars: 1 µM; 3 days.
Compound `CN1C(=O)CCS(=O)(=O)C1c1ccc(Cl)cc1` (stereo not given) [Chlomezanone, Chlormezanone] came in with a GFP- of 1.03.
Then `CCOc1ccccc1-n1c(C(C)N2CCN(C(=O)COc3ccc(Cl)cc3)CC2)nc2ccccc2c1=O` (stereo not given) [Erastin], with 0.31.
Then `CN1[C@@H]2CC[C@H]1C[C@@H](OC(=O)C(CO)c1ccccc1)C2` (stereo not given in full) [Atropine], with 0.843; and `C[C@@H]1CC[C@@]2(OC1)O[C@H]1C[C@H]3[C@@H]4CC=C5C[C@@H](O[C@@H]6O[C@H](CO)[C@@H](O[C@@H]7O[C@@H](C)[C@H](O)[C@@H](O)[C@H]7O)[C@H](O)[C@H]6O[C@@H]6O[C@@H](C)[C@H](O)[C@@H](O)[C@H]6O)CC[C@]5(C)[C@H]4CC[C@]3(C)[C@H]1[C@@H]2C` [Dioscin], with 1.03.
`CCCN1CCO[C@H]2c3cc(O)ccc3OC[C@@H]21` yielded a GFP- of 1.04.
Then `C[C@H]1CCC/C=C/[C@@H]2C[C@H](O)C[C@H]2[C@H](O)/C=C/C(=O)O1` [Brefeldin A], with 0.4.
`C1=C2CCCN[C@H]2[C@@H]2C[C@H]1[C@H]1CCCCN1C2` [Aloperine] came in with a GFP- of 0.98.
As for `COc1ccc(C(=O)N2CCCC2=O)cc1` [Aniracetam], the GFP- stood at 0.968.
In the case of `CNCC(=O)c1ccc(O)c(O)c1` [Adrenolone Hydrochloride], the GFP- is 1.05.
To `C/C(=C\c1csc(C)n1)[C@@H]1C[C@@H]2O[C@]2(C)CCC[C@H](C)[C@H](O)[C@@H](C)C(=O)C(C)(C)[C@@H](O)CC(=O)O1` [Epothilone B, Patupilone] belongs 1.03; to `CO[C@H]1CCC(O[C@H]2C[C@H]([C@]3(C)CC[C@]4(C[C@H](O)[C@@H](C)[C@@H]([C@@H](C)/C=C(\C)C(=O)[C@H](C)C[C@H](C)C(=O)O)O4)O3)O[C@]3(O[C@@H]([C@H]4O[C@@](O)(CO)[C@H](C)C[C@@H]4C)C[C@@H]3C)[C@@H]2C)O[C@@H]1C` (stereo not given in full) [Nanchangmycin], 0.412; to `Cc1sc2c(c1C)C(c1ccc(Cl)cc1)=N[C@@H](CC(=O)Nc1ccc(O)cc1)c1nnc(C)n1-2`, 0.844 ± 0.048.
To `Oc1nc2ccc(Cl)cc2c(N[C@@H]2CN3CCC2CC3)c1-c1nc2ccccc2[nH]1` belongs 0.944; to `C/C=C(\C)C(=O)N[C@@H](c1ccccc1)[C@@H](O)C(=O)O[C@H]1C[C@@]2(O)[C@@H](OC(=O)c3ccccc3)[C@@H]3[C@]4(OC(C)=O)CO[C@@H]4C[C@H](O)[C@@]3(C)C(=O)[C@H](OC(C)=O)C(=C1C)C2(C)C` [Cephalomannine], 0.683.
The compound `CC[C@@H]1[C@@H](C)O[C@@](O)([C@@H](C)[C@H](O)[C@H](C)[C@H]2OC(=O)/C=C/C=C/[C@H](C)[C@H]([C@@H](C)[C@@H](O)[C@H](C)[C@@]3(O)C[C@@H](O[C@H]4C[C@H](O)[C@H](O)[C@H](C)O4)[C@H](CC)[C@@H](C)O3)OC(=O)/C=C/C=C/[C@H]2C)C[C@H]1O[C@H]1C[C@H](O)[C@H](O)[C@H](C)O1` [Elaiophylin] had a GFP- of 0.414.
To `CC(C)NCC(O)c1ccccc1Cl` (stereo not given) [Clorprenaline] belongs 1.02; to `C/C(=C\c1csc(C)n1)[C@@H]1C[C@@H]2O[C@@H]2CCC[C@H](C)[C@H](O)[C@@H](C)C(=O)C(C)(C)[C@@H](O)CC(=O)O1` [Epothilone A], 0.423.
Take `C[C@@H]1[C@H](O)[C@@H](C)/C=C/C=C/CC/C=C/C=C/C=C/C=C/[C@H](O[C@H]2O[C@@H](C)[C@H](O)[C@@H](N)[C@H]2O)C[C@@H]2O[C@](O)(C[C@@H](O)[C@H](O)CC[C@@H](O)C[C@@H](O)C[C@@H](O)CC(=O)O[C@H]1C)C[C@H](O)[C@H]2C(=O)O` [Nystatin (Fungicidin)]: the GFP- worked out at 0.951.
`Cc1ccc(-n2nccn2)c(C(=O)N2CCN(c3nc4cc(Cl)ccc4o3)CC[C@H]2C)c1` [Suvorexant]: the GFP- worked out at 1.13.
For the compound `O=C(O)CNC(=O)c1c(O)c2ccccc2n(Cc2ccccc2)c1=O`, the GFP- turned out to be 1.07 ± 0.046.
For `C[C@H]1CNCCc2ccc(Cl)cc21` [Lorcaserin], the GFP- turned out to be 1.02.
To `CN(C)[C@@H]1C(=O)C(C(N)=O)=C(O)[C@@]2(O)C(O)=C3C(=O)c4c(O)cccc4[C@@](C)(O)[C@H]3C[C@@H]12` [Tetracycline] belongs 1.07; to `CC(C)[C@]12O[C@H]1[C@@H]1O[C@]13[C@]1(O[C@H]1C[C@H]1C4=C(CC[C@@]13C)C(=O)OC4)[C@@H]2O` [Triptolide], 0.366.
Then `CCOC(=O)c1cncn1C(C)c1ccccc1` (stereo not given) [Etomidate], with 1.09; and `O=[N+]([O-])/C=C/c1ccc2c(c1)OCO2`, with 1.03.
For the compound `CCN(CC)C(=O)c1ccc(C2=CC3(CCNCC3)Oc3cccc(O)c32)cc1`, the GFP- was 0.95.
In turn, `CCNC(=O)C[C@@H]1N=C(c2ccc(Cl)cc2)c2cc(OC)ccc2-n2c(C)nnc21` came in with a GFP- of 1.04 ± 0.19.
Turning to `CCc1c(C(=O)C(N)=O)c2c(OCC(=O)O)cccc2n1Cc1ccccc1` [Varespladib], the GFP- stood at 1.27.
To `C=C1C[C@@H]2[C@H](CC[C@]3(C)C(=O)CC[C@@H]23)[C@@]2(C)C=CC(=O)C=C12` [Exemestane] belongs 1.13; to `CC(=O)Nc1ccc(OC[C@](C)(O)C(=O)Nc2ccc([N+](=O)[O-])c(C(F)(F)F)c2)cc1` [Andarine], 1.
